Reference: PubChem BioAssay (NCATS)
Results filed as inconclusive are left out. Entries that show only a call come without a potency. Activity calls are given as the source filed them. The call rests on the fitted dose curve; in most records, active means well fitted curve in the direction sought with a large enough effect; inconclusive means small, poorly fitted or top-dose-only effect, or another doubt; inactive means no such curve, though single readings can be large; an effect the other way counts as inactive or inconclusive.

Assays:
[1] = qHTS of pediatric cancer cell lines to identify multiple opportunities for drug repurposing: Primary screen for SJ-GBM2 cells (AID 1347091); settings: SJ-GBM2 viability, CellTiter-Glo luminescence, 48 h; series mostly up to 46 µM
Method in brief: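 Cell viability, CellTiter-Glo luminescence; 500-1,000 cells/well, 8- or 11-point titration, 48 h compound exposure at 37 degrees C, 5% CO2. Controls: DMSO neutral, bortezomib 2.3 µM final as positive.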

[2] = qHTS of pediatric cancer cell lines to identify multiple opportunities for drug repurposing: Primary screen for BT-37 cells (AID 1347094); settings: BT-37 viability, CellTiter-Glo luminescence, 48 h; series mostly up to 57.3 µM; further: potency means the concentration at half of the fitted maximal effect
Method in brief: (§1)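 CRCs from 8- or 11-point titrations (lowest final 0.59 nM NPC, 0.78 nM MIPE). Cell viability: CellTiter-Glo after 48 h incubation, 15 min room-temperature development, luminescence imaging.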

[3] = qHTS of pediatric cancer cell lines to identify multiple opportunities for drug repurposing: Primary screen for U-2 OS cells (AID 1347096); settings: U-2 OS viability, CellTiter-Glo luminescence, 48 h; series mostly up to 46 µM; further: nearly all actives have a fitted effect of over 50% in size; further: potency means the concentration at half of the fitted maximal effect
Method in brief: (§2)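 Cells (500-1,000/well) rested 5 h, then received compounds for 48 h; metabolically active cells were measured by CellTiter-Glo luminescence. Final concentrations spanned up to 46 µM (MIPE, 11-point) or 0.59 nM-46 µM (NPC, 8-point) in primary screens, 11-point in follow-ups.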

[4] = qHTS of pediatric cancer cell lines to identify multiple opportunities for drug repurposing: Primary screen for LAN-5 cells (AID 1347100); settings: LAN-5 neuroblastoma viability, CellTiter-Glo luminescence, 48 h; series mostly up to 46 µM; further: potency means the concentration at half of the fitted maximal effect
Method in brief: as §2

[5] = qHTS of pediatric cancer cell lines to identify multiple opportunities for drug repurposing: Primary screen for A673 cells (AID 1347092); settings: A673 Ewing sarcoma viability, CellTiter-Glo ATP luminescence, 48 h; series mostly up to 46 µM; further: nearly all actives have a fitted effect of over 45% in size; further: potency means the concentration at half of the fitted maximal effect
Method in brief: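 A673 cells (500-1,000 cells/well in growth media) were pre-incubated 5 h at 37 degrees C, then exposed to compounds for 48 h. Viability was read as CellTiter-Glo luminescence; concentration-response curves came directly from the primary screen.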

[6] = qHTS of pediatric cancer cell lines to identify multiple opportunities for drug repurposing: Primary screen for Saos-2 cells (AID 1347097); settings: Saos-2 viability, CellTiter-Glo ATP luminescence, 48 h; series mostly up to 46 µM; further: nearly all actives have a fitted effect of over 40% in size; further: potency means the concentration at half of the fitted maximal effect
Method in brief: as §1

[7] = qHTS of pediatric cancer cell lines to identify multiple opportunities for drug repurposing: Primary screen for NB1643 cells (AID 1347099); settings: NB1643 neuroblastoma viability, CellTiter-Glo luminescence, 48 h; series mostly up to 46 µM; further: nearly all actives have a fitted effect of over 50% in size; further: potency means the concentration at half of the fitted maximal effect
Method in brief: as §1

[8] = qHTS of pediatric cancer cell lines to identify multiple opportunities for drug repurposing: Primary screen for SK-N-SH cells (AID 1347098); settings: SK-N-SH viability, CellTiter-Glo luminescence, 48 h; series mostly up to 57 µM; further: nearly all actives have a fitted effect of over 65% in size; further: potency means the concentration at half of the fitted maximal effect
Method in brief: as §2

[9] = qHTS of pediatric cancer cell lines to identify multiple opportunities for drug repurposing: Primary screen for SK-N-MC cells (AID 1347093); settings: SK-N-MC viability, CellTiter-Glo luminescence, 48 h; series mostly up to 46 µM; further: potency means the concentration at half of the fitted maximal effect
Method in brief: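 Metabolically active cells were quantified by ATP-dependent luminescence (CellTiter-Glo, 15 min at room temperature) following 48 h treatment. Cells had been plated at 500-1,000 per well and settled for 5 h beforehand.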

[10] = qHTS of pediatric cancer cell lines to identify multiple opportunities for drug repurposing: Primary screen for NB-EBc1 cells (AID 1347095); settings: NB-EBc1 neuroblastoma viability, CellTiter-Glo luminescence, 48 h; series mostly up to 46 µM; further: potency means the concentration at half of the fitted maximal effect
Method in brief: as §1

C[C@H](NC(=O)[C@@H](O)c1cc(F)cc(F)c1)C(=O)N[C@@H]1C(=O)N(C)c2ccccc2-c2ccccc21
Potency [1]: inactive | Potency [2]: inactive | Potency [3]: inactive | Potency [4]: inactive

CC(C)N(CC[C@H](c1ccccc1)c1cc(CO)ccc1O)C(C)C
Potency [1]: inactive | Potency [5]: inactive | Potency [2]: inactive | Potency [3]: inactive | Potency [6]: inactive | Potency [7]: inactive | Potency [4]: inactive

C[N+](C)([O-])CCNc1ccc(NCC[N+](C)(C)[O-])c2c1C(=O)c1c(O)ccc(O)c1C2=O
Potency [1]: inactive | Potency [2]: inactive | Potency [3]: inactive | Potency [6]: inactive

Oc1cc2c(cc1O)C1c3ccc(O)c(O)c3OCC1(O)C2 (centres undefined)
Potency [1]: inactive | Potency [5]: inactive | Potency [2]: inactive | Potency [3]: inactive | Potency [6]: inactive | Potency [8]: inactive | Potency [7]: inactive | Potency [4]: inactive

Cc1ccccc1C(=O)Nc1ccc(C(=O)N2CCCC(O)c3cc(Cl)ccc32)c(C)c1 (centres undefined)
Potency [5]: inactive | Potency [9]: inactive | Potency [2]: inactive | Potency [10]: inactive | Potency [3]: inactive | Potency [8]: inactive | Potency [7]: inactive | Potency [4]: inactive

Cc1cnc(Nc2ccc(CN3CCOCC3)cc2)nc1Nc1cccc(S(=O)(=O)NC(C)(C)C)c1
Potency [5]: 2.96 µM (active) | Potency [9]: 0.833 µM (active) | Potency [2]: 17.2 µM (active) | Potency [10]: 2.64 µM (active) | Potency [3]: 7.43 µM (active) | Potency [6]: 3.72 µM (active) | Potency [8]: 3.04 µM (active) | Potency [4]: 1.32 µM (active)

C[C@H]1[C@@H](OC(=O)CCC(=O)O)O[C@@H]2O[C@@]3(C)CC[C@@H]4[C@H](C)CC[C@@H]1[C@@]24OO3
Potency [5]: 5.9 µM (active) | Potency [9]: 0.935 µM (active) | Potency [2]: 3.85 µM (active) | Potency [10]: 1.66 µM (active) | Potency [3]: inactive | Potency [6]: inactive | Potency [8]: 13.6 µM (active) | Potency [7]: 4.18 µM (active) | Potency [4]: 3.32 µM (active)

CCOC(=O)N1CCN([N+]([O-])=NOc2ccc([N+](=O)[O-])cc2C#N)CC1
Potency [5]: 1.18 µM (active) | Potency [9]: 10.5 µM (active) | Potency [2]: 7.69 µM (active) | Potency [10]: 5.26 µM (active) | Potency [8]: inactive | Potency [7]: 3.72 µM (active) | Potency [4]: 4.18 µM (active)

CC1(C)CC(O)CC(C)(C)N1[O]
Potency [5]: inactive | Potency [9]: inactive | Potency [2]: inactive | Potency [3]: inactive | Potency [6]: inactive | Potency [8]: inactive | Potency [7]: inactive | Potency [4]: inactive

CNC(=O)c1cccc(-c2ccc3c(N4CCOC[C@H]4C)nc(N4CCOC[C@H]4C)nc3n2)c1
Potency [5]: 0.148 µM (active) | Potency [9]: 0.0148 µM (active) | Potency [2]: 0.122 µM (active) | Potency [10]: 0.132 µM (active) | Potency [6]: 0.833 µM (active) | Potency [4]: 4.18 µM (active)
